USP28 inh: blocks human USP28 ubiquitin-rhodamine cleavage | purified USP28, Ub-rhodamine cleavage fluorescence, 30 min | inhibition, % at 25 µM | actives 3% (n = 47,000)
Target sequence (Q96RU2 whole entry, looked up): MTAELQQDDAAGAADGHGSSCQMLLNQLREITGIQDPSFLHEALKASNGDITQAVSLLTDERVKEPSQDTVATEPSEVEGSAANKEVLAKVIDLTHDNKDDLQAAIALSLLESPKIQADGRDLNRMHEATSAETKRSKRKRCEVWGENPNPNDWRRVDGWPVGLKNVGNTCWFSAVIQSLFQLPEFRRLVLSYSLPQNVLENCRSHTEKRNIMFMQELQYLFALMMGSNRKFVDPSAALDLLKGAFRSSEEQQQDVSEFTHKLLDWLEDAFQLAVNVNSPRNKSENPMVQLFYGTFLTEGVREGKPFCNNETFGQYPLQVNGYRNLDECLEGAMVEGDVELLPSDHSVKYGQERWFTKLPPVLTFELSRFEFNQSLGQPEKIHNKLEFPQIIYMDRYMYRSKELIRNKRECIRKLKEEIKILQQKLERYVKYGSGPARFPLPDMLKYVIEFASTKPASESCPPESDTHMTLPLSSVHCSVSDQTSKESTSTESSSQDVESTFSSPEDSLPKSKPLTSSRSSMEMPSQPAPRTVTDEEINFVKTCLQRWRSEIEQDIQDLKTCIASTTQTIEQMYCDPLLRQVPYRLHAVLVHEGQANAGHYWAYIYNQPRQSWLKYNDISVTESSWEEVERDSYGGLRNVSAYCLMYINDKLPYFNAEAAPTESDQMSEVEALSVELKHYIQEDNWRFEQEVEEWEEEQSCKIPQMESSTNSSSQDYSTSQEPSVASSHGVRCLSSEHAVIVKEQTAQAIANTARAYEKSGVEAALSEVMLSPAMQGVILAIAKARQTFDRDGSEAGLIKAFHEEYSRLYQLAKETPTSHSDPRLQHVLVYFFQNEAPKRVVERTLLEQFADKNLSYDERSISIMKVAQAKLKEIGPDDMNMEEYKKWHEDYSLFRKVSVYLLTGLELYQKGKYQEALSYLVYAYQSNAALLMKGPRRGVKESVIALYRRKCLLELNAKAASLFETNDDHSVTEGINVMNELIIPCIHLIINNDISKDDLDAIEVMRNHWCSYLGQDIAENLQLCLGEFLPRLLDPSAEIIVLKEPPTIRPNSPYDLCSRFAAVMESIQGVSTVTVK
USP30 inh: human USP30 deubiquitinase inhibition; Q70CQ3; purified USP30, Ub-rhodamine cleavage fluorescence; inhibition, % at 25 µM; actives 5.3% (n = 47,000); AID 1645860
USP17 block: human USP17-like deubiquitinase inhibition | A8MUK1 | purified USP17, Ub-rhodamine cleavage fluorescence, 3 h | inhibition, % at 50 µM | actives 6.5% (n = 47,000)
Active calls of the source: *. Compounds with a hit are over-represented: about 11% of the library has one in this group of screens. Cut-off read from the data, not from the text of the source: active = inhibition above about 30%; inactive = the rest.

CN(C(=O)OC(C)(C)C)C1CCC2(CC1)Cc1c([nH]c(=O)[nH]c1=O)O2 (stereo not drawn) was read as USP28 inh 9.3, USP30 inh 16.9 and USP17 block -25.3.
For Nc1cc(OC(=O)c2cccc(F)c2)nn1S(=O)(=O)c1ccccc1 the results were USP28 inh 0.0, USP30 inh -7.5 and USP17 block 0.0.
For O=C(CSc1nc2cc(S(=O)(=O)Nc3cccc(Cl)c3)ccc2o1)NC1CC1 the results were USP28 inh -5.7, USP30 inh -9.5 and USP17 block -10.0.
Screening Cc1ccc(NC(=O)CSc2cc(N3CCCCC3)ncn2)cc1F returned USP28 inh 24.7, USP30 inh 31.0* and USP17 block -0.2.
For COc1ccccc1[C@]12C[C@H]1CN(C(=O)Nc1ccncc1)c1cccnc1C2=O the results were USP28 inh 7.2, USP30 inh 33.9* and USP17 block 15.4.
For COc1ccccc1C1CCNc2ccccc2N1 (stereo not drawn) the results were USP28 inh -16.3, USP30 inh -49.5 and USP17 block 0.2.
O=C1c2ccccc2C2c3[nH]c4ccccc4c3C(c3ccc4c(c3)OCO4)CN12 (stereo not drawn) was read as USP28 inh 13.2, USP30 inh -24.9 and USP17 block 32.8*.
`CCCCN1CC(C(=O)Nc2ccc(C(=O)Nc3ccc(Cl)c(Cl)c3)cc2)CC1=O` (stereo not drawn) gave USP28 inh -19.8, USP30 inh -20.3 and USP17 block -8.7.
Screening Cc1ccc2cc(CCNC(=O)c3cccc(Br)c3)c(=O)[nH]c2c1 returned USP28 inh -11.1, USP30 inh -0.9 and USP17 block 67.1*.
For CCN1C(=O)COc2ccc(-c3noc(-c4ccnn4C)n3)cc21 the results were USP28 inh -1.8, USP30 inh -5.5 and USP17 block 25.6.
Screening Cc1cc(=O)n(CC(=O)Nc2ccc(F)c(F)c2)c(N2CCCCC2)n1 returned USP28 inh 8.3, USP30 inh 5.8 and USP17 block 3.0.
`Cc1ccc(N(CCC(=O)Nc2ccc(C)cc2Cl)S(=O)(=O)c2ccc(C)cc2)cc1` gave USP28 inh 0.0, USP30 inh 0.0 and USP17 block -0.6.
For CCOc1ccc(NS(=O)(=O)c2ccc(NC(=O)Nc3ccccc3)cc2)cc1 the results were USP28 inh 48.7*, USP30 inh 82.9* and USP17 block 9.5.
Screening COCC(C)n1c(C)cc(C(=O)CSc2nncn2-c2ccccc2OC)c1C (stereo not drawn) returned USP28 inh -18.4, USP30 inh -19.1 and USP17 block -9.2.
Screening Cc1nc(C2CN(CC(=O)N3CCCCC3)CCO2)cc(=O)[nH]1 (stereo not drawn) returned USP28 inh -0.7, USP30 inh 1.5 and USP17 block 0.2.
For C=C(C)CSc1nc2sc3c(c2c(=O)n1CCc1ccccc1)CCN(C)C3 the results were USP28 inh -46.8, USP30 inh -285.4 and USP17 block -52.7.
`O=C(N[C@H]1[C@H](O)[C@H](O)C[C@@H]1C1CCCCC1)c1cncnc1` gave USP28 inh 11.3, USP30 inh -33.9 and USP17 block -29.9.
`CCOc1ccccc1NC(=O)c1ccc(-n2nnnc2SC)cc1` gave USP28 inh -5.9, USP30 inh -27.8 and USP17 block 25.9.
For CCCCc1nc2sc3c(NCCN4CCOCC4)ncnc3c2c2c1CCC2 the results were USP28 inh 82.9*, USP30 inh -31.2 and USP17 block -14.5.
For CCCCCCCCC/C=C/C(=O)CCc1c(O)c(C=O)c2c(c1O)C(=O)OC2O (stereo not drawn) the results were USP28 inh 71.0*, USP30 inh -8.9 and USP17 block 75.0*.
`Cc1cccc(Nc2ccccc2C(=O)OCC(=O)Nc2ccc(N3CCOCC3)cc2)c1C` gave USP28 inh 8.0, USP30 inh 18.6 and USP17 block 12.6.
Screening COC(=O)CCC(=O)N1CCc2nc(C(=O)N3CCCC3)sc2CC1 returned USP28 inh 4.1, USP30 inh 13.4 and USP17 block 2.8.
Screening Cc1cccc(C(=O)Nc2ccc(NC(=O)COc3ccccc3Cl)cc2)c1 returned USP28 inh -1.9, USP30 inh 4.6 and USP17 block 13.9.
`COc1ccccc1NC(=O)c1ccc(Cn2nc(C)c(Cl)c2C)cc1` gave USP28 inh 9.2, USP30 inh -10.1 and USP17 block -6.2.
Screening Cc1c(C(=O)N2CCC(C)CC2)c(S(=O)(=O)Nc2ccc(C#N)cc2)c(C)n1C returned USP28 inh 9.5, USP30 inh 18.8 and USP17 block 14.8.
`O=C(CSc1cn(Cc2cccc(F)c2)c2ccccc12)Nc1ccccc1C(F)(F)F` gave USP28 inh 12.8, USP30 inh 17.9 and USP17 block 11.0.
CCN1C(=O)Cc2cc(NS(=O)(=O)c3cc(C)ccc3OC)ccc21 was read as USP28 inh 0.4, USP30 inh 11.4 and USP17 block 47.2*.
Screening Cn1cc(-c2cnc(-c3cccc(F)c3)nc2)cc1C(=O)NCCN1CCOCC1 returned USP28 inh -11.1, USP30 inh -15.1 and USP17 block -24.4.
